PubChem BioAssay (NCATS)
The source made the active and inactive calls. The call rests on the fitted dose curve.

Assay: qHTS drug screen for cell cycle checkpoint inhibitors in PARPi-resistant BRCA-mutant ovarian cancer cell lines. (AID 1963452)
Conditions: PEO1/OlaR viability, CellTiter-Glo luminescence, 96 h, stronger effect = lower value
From the text: Women's Malignancies Branch, Center for Cancer Research (CCR),
National Cancer Institute (NCI), National Institutes of Health (NIH), Bethesda, MD
Poly (ADP-ribose) polymerase inhibitors (PARPis) have changed the treatment paradigm in breast cancer gene (BRCA) - mutant high-grade serous ovarian carcinoma (HGSC). However, most patients eventually develop resistance to PARPis, highlighting an unmet need for improved therapeutic strategies. Using high-throughput drug screens, we identified ataxia telangiectasia and rad3-related protein/checkpoint kinase 1 (CHK1) pathway inhibitors as cytotoxic and further validated the activity of the CHK1 inhibitor (CHK1i) prexasertib in PARPi-sensitive and -resistant BRCA-mutant HGSC cells and xenograft mouse models. CHK1i monotherapy induced DNA damage, apoptosis, and tumor size reduction. We then conducted a phase 2 study (NCT02203513) of prexasertib in patients with BRCA-mutant HGSC. The treatment was well tolerated but yielded an objective response rate of 6% (1 of 17; one partial response) in patients with previous PARPi treatment. […] BRCA reversion mutation in previously PARPi-treated BRCA-mutant patients was not associated with resistance to CHK1i.
Among others, 1082 oncology drugs, both approved and investigational, were prioritized based on their status in clinical trial development. […] Drugs with average Z-AUC values less than -1.0 in all three cell lines were classified as "hits" resulting in 151 oncology drug hits. The screen also confirmed cross-resistance between olaparib and other PARPis (rucaparib, niraparib, and talazoparib) in PARPi-resistant PEO1/OlaR and PEO4.
[1] G. L. Lin, K. M. Wilson, M. Ceribelli, B. Z. Stanton, P. J. Woo, S. Kreimer, E. Y. Qin, X. Zhang, J. Lennon, S. Nagaraja, P. J. Morris, M. Quezada, S. M. Gillespie, D. Y. Duveau, A. M. Michalowski, P. Shinn, R. Guha, M. Ferrer, C. Klumpp-Thomas, S. Michael, C. McKnight, P. Minhas, Z. Itkin, E. H. Raabe, L. Chen, R. Ghanem, A. C. Geraghty, L. Ni, K. I. Andreasson, N. A. Vitanza, K. E.Warren, C. J. Thomas, M. Monje, Therapeutic strategies for diffuse midline glioma from high-throughput combination drug screening. Sci. Transl. Med. 11, (2019).
[2] T. M. Yamamoto, A. McMellen, Z. L. Watson, J. Aguilera, R. Ferguson, E. Nurmemmedov, T. Thakar, G. L. Moldovan, H. Kim, D. M. Cittelly, A. M. Joglar, E. P. Brennecke, H. Wilson, K. Behbakht, M. J. Sikora, B. G. Bitler, Activation of Wnt signaling promotes olaparib resistant ovarian cancer. Mol. Carcinog. 58, 1770 - 1782 (2019).
PROTOCOL TABLE (as described by Inglese J, Shamu CE and Guy RK. 2007)
SEQUENCE No. (e.g., 1, 2, 3, etc.); […] (e.g., Cells, Incubation, Reagent, etc.); VALUE; DESCRIPTION.
1; Compounds; 20nL; 1536-well white tissue culture-treated plates.
2; Cells; 5 uL; PEO1, PEO4, and PEO1/OlaR cells at 600 cells per well.
3; Incubation; 96 hr; 37C, 95% humidity, 5% CO2.
4; Reagent; 3 uL; CellTiter-Glo (Promega).
5; Incubation; 15 min; room temperature.
6; Detection; Luminescence, PHERAstar (BMG Labtech) plate reader.
NOTES (numbers refer to Sequence numbers above)
1. MIPE 5.0 compounds were acoustically dispensed by Echo Acoustic Liquid Handler (Beckman Coulter Life Sciences). Each compound was plated at an 11-point concentration range with 1:3 dilution. Bortezomib, a proteasome inhibitor (final concentration, 20 uM), was used as a positive.
2. PEO1, PEO4, and PEO1/OlaR were trypsinized and dispensed in 5 uLof growth medium using a Multidrop Combi dispenser at a density of 600 cells per well to allow compounds to be present during the exponential growth phase.
3. Plates were incubated for 96 hours at standard incubator conditions and covered by a stainless steel gasketed lid to prevent evaporation.
4. Three microliters of CellTiter-Glo (Promega) were added to each well.
5. Plates were incubated at room temperature for 15 min with a stainless-steel lid in place.
6. Luminescence readings were taken using PHERAstar (BMG Labtech). […]

[1] = measured here: PEO1 parental Z-AUC

Row | Compound | Z-AUC | Z-AUC [1] | Z-AUC (measured here: PEO4 Z-AUC)
1 | CCOC(=O)[C@H](CCc1ccccc1)N[C@H]1CCc2ccccc2N(CC(=O)O)C1=O | -0.332 (inactive) | -0.731 | -0.74
2 | NS(=O)(=O)c1cc2c(cc1Cl)NC(C(Cl)Cl)NS2(=O)=O (configuration not stated) | 0.208 (inactive) | 0.729 | 0.959
3 | COc1cc2nc(N3CCCN(C)CC3)nc(NC3CCN(Cc4ccccc4)CC3)c2cc1OC | 0.899 (inactive) | 0.933 | 0.922
4 | O=C(O)c1cc(=O)[nH]c(=O)[nH]1 | 0.444 (inactive) | -0.118 | -0.128
5 | Cn1c(=O)c2c(ncn2CC(O)CO)n(C)c1=O (configuration not stated) | 0.897 (inactive) | 0.956 | 0.893
6 | CC1=NN(c2ccccc2)C(=O)C1 | 0.285 (inactive) | 0.838 | 1.05
7 | CC(C)(C#N)c1cc(Cn2cncn2)cc(C(C)(C)C#N)c1 | 1.1 (inactive) | 1.39 | 1.04
8 | CCCN[C@H]1CCc2nc(N)sc2C1 | -0.0876 (inactive) | -1.06 | -0.574
9 | CCC(=O)O[C@]1(C(=O)CCl)[C@@H](C)C[C@H]2[C@@H]3CCC4=CC(=O)C=C[C@]4(C)[C@@]3(F)[C@@H](O)C[C@@]21C | -0.206 (inactive) | 0.492 | -0.658
10 | CC(C)NCC(O)c1ccc(NS(C)(=O)=O)cc1 (configuration not stated) | -0.911 (inactive) | 1.13 | 0.42
11 | CC(C)(C)NC(=O)[C@H]1CC[C@H]2[C@@H]3CC[C@H]4NC(=O)C=C[C@]4(C)[C@H]3CC[C@]12C | 1.47 (inactive) | 1.04 | 1.46
12 | CNNCc1ccc(C(=O)NC(C)C)cc1 | 1.13 (inactive) | 0.747 | 1.05
13 | CNC1CCCN(c2c(F)cc3c(=O)c(C(=O)O)cn(C4CC4)c3c2OC)C1 (configuration not stated) | 1.39 (inactive) | 1.15 | 1.09
14 | COc1ccc(C(=O)CC(=O)c2ccc(C(C)(C)C)cc2)cc1 | 1.49 (inactive) | 0.772 | 1.06
